Laboratory results: PubChem BioAssay (NCATS)
Several values for one entry are separate records, joined by “and”; a condition that tells them apart may be missing. Equal entries are not always repeated. Results filed as inconclusive are left out. Some compounds were tested as several samples or in several runs, with calls that do not always agree. Activity calls are given as the source filed them. Unless noted, calls come from the whole dose curve; as a rule, active = well fitted curve in the direction sought with a large enough effect; inconclusive = small, poorly fitted or top-dose-only effect, or another doubt; inactive = no such curve, though single readings can be large; an effect the other way counts as inactive or inconclusive.

Tests used:
[1] = target: Cytochrome P450 1A2 (Homo sapiens) (UniProt P05177); assay: p450-cyp1a2 (AID 410; calls by dose curve; note: potency is the fitted concentration of half-maximal effect;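 for activity change, negative = inhibition: -100% = full effect of reference inhibitor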)
Summary of the method: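 Inhibition was calculated relative to 57 uM furafylline (full inhibition). The reaction used human CYP1A2 at 20nM with Luciferin-ME at its Km, 100uM, driven by an NADPH-regenerating system for 60 min at room temperature.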

[2] = target: Glucocorticoid receptor (Homo sapiens) (UniProt P04150); assay: GR-GFP Redistribution (AID 450;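 active = compounds whose dose series gives a full or clear partial fitted curve of increased nuclear translocation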; note: potency is the fitted concentration of half-maximal effect); settings: U2OS GR-GFP nuclear translocation, laser cytometry, 2 h
[3] = target: Glucocorticoid receptor (Homo sapiens) (UniProt P04150); assay: GR-EFC Redistribution (AID 451; calls by dose curve; note: potency is the fitted concentration of half-maximal effect); settings: CHO-K1 GR-EFC translocation, beta-gal luminescence, 2 h
Summary of the method: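 CHO-K1 cells expressing nuclear EA and GR-ED fragments of b-gal; compounds titrated up to 46 uM final, 2 h at 37 C. GR nuclear translocation read as complemented b-gal luminescence after 1 h RT detection.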

[4] = target: Mitogen-activated protein kinase 10 (Mus musculus) (UniProt Q61831); assay: JNK3 AlphaScreen Assay (AID 530; active = well fitted curve in either direction with a large enough effect, not every such curve was filed as active;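 note: kinase came from lysate of stimulated human HepG2 cells; signal reports phosphorylation of biotinylated GST-cJun 1-79 at Ser73 with 10 µM ATP; % is set by controls: 0 for no effect and ±100 for the full control effect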)
Summary of the method: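 qHTS format: compounds tested as titrations against IL-1beta/TNF-alpha-activated HepG2 lysate JNK3 with biotin-GST-cJun substrate and 10 uM ATP at room temperature. Loss of anti-phospho-cJun AlphaScreen signal indicates inhibition.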

[5] = target: 3',5'-cyclic-AMP phosphodiesterase 4B (Homo sapiens) (UniProt Q07343); assay: qHTS Assay for Inhibitors of PDE-IV (AID 607; active = well fitted activation curve with a large enough effect in the main read-out, with a control signal flat, not every such curve was filed as active; note: % of control where 0% means no effect)
Summary of the method: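 Cell-based read-out of cAMP via a modified cyclic nucleotide-gated channel and membrane potential dye (535/590 nm) in HEK293 cells expressing PDE4 endogenously. Compounds tested up to 22.9 uM final; 100 uM RO 20-1724 reference.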

[6] = target: Cytochrome P450 3A4 (Homo sapiens) (UniProt P08684); assay: qHTS Assay for Activators of Cytochrome P450 3A4 (AID 885); note: nearly all actives have a fitted effect of over 65% in size
Summary of the method: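 Signal was normalized against complete inhibition by 57 uM ketoconazole. The reaction used 20nM CYP3A4 with 25uM Luciferin-PPXE, 10-min compound preincubation and a 60-min NADPH-supported step at RT.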

[7] = tested on: Zika virus NS2B-NS3 protease; assay: Primary screen GU AMC qHTS for Zika virus inhibitors (AID 1347154);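 note: 0% = no-inhibitor control and -100% = no-enzyme control; nearly all actives have a fitted effect of over 70% in size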
Summary of the method: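 Unlinked Zika NS2B hydrophilic domain–NS3 protease complex at 25 nM in 10 mM Tris-HCl pH 8.0, 0.01% Tween 20, with an AMC peptide substrate. Fluorescence change (340/450 nm) over 15 min at room temperature, normalized to controls, fitted to 4-parameter Hill.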

[8] = Primary qHTS for small molecule stabilizers of the endoplasmic reticulum resident proteome: Secreted ER Calcium Modulated Protein (SERCaMP) assay (AID 1508630); note: % is set by controls: 0 for no effect and ±100 for the full control effect
Summary of the method: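 GLuc-SERCaMP-expressing SH-SY5Y cells, pretreated 16 h with compound, are challenged with thapsigargin to empty ER calcium stores; after 4 h, coelenterazine is added directly to the medium and luminescence is imaged.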

[9] = target: Ubiquitin carboxyl-terminal hydrolase 1 (Homo sapiens) (UniProt O94782); assay: Inhibitors of USP1/UAF1: Pilot qHTS (AID 504865);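 note: rhodamine fluorescence freed from ubiquitin-rhodamine substrate followed over time; top concentration of the series differs between compounds; % is set by controls: 0 for no effect and ±100 for the full control effect; nearly all actives have a fitted effect of over 35% in size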
Summary of the method: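 Deubiquitinase activity followed as kinetic rhodamine fluorescence release from 150 nM Ub-Rho. 1 nM USP1/UAF1 with compound, after 15 min room-temperature preincubation, in HEPES pH 7.8 buffer containing TCEP, EDTA, BSA and Tween-20.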

[10] = target: DNA dC->dU-editing enzyme APOBEC-3G (Homo sapiens) (UniProt Q9HC16); assay: qHTS for inhibitors of Vif-A3G interactions: Validation (AID 588379); note: 0% is about no effect
Summary of the method: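 HeLa cells stably expressing Vif and A3G-eYFP, 700 cells/well, incubated overnight at 37 deg C, then exposed to compound overnight at 37 deg C. Inhibition of Vif-mediated degradation read as increased yellow fluorescence (Ex 488/Em 500-530) by laser-scanning cytometry.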

[11] = qHTS Assay for Lipid Storage Modulators (AID 1519; calls by dose curve; for activity change, negative = inhibition: % is set by controls: 0 for no effect and ±100 for the full control effect); settings: Drosophila S3 cells, BODIPY lipid droplet/cell ratio, laser cytometry, cells loaded with oleic acid
Summary of the method: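 Cells seeded at 5,000 per well were treated with compounds over a concentration series and loaded with oleic acid (400 uM, as added). Lipid droplet fluorescence (488 nm excitation, 500-530 nm channel) was read by laser-scanning cytometry and normalized to 20 uM Triacsin C.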

[12] = measured here: cell count channel max response
[13] = measured here: lipid channel max response

Sequence of Ubiquitin carboxyl-terminal hydrolase 1 (Homo sapiens) (O94782 whole entry, looked up): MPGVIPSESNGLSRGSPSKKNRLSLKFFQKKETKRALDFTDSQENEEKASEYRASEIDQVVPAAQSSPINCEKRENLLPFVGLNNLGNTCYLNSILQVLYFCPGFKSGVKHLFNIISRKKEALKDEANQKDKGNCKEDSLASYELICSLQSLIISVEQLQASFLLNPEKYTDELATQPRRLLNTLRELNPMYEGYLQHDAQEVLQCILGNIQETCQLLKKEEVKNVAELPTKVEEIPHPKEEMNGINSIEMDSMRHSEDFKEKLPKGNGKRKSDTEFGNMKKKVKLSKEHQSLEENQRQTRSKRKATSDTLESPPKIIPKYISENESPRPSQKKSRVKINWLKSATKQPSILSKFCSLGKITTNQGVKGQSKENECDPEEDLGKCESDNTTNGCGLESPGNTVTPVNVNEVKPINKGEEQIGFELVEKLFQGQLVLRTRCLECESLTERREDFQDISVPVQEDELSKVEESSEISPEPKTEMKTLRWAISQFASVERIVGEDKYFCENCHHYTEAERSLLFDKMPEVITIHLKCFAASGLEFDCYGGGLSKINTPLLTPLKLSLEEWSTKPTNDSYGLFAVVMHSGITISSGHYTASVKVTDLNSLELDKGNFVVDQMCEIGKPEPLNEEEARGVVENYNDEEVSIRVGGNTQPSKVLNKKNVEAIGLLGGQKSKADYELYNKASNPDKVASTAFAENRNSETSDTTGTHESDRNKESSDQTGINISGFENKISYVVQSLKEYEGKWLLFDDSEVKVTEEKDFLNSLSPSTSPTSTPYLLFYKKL
Sequence of DNA dC->dU-editing enzyme APOBEC-3G (Homo sapiens) (Q9HC16 whole entry, looked up): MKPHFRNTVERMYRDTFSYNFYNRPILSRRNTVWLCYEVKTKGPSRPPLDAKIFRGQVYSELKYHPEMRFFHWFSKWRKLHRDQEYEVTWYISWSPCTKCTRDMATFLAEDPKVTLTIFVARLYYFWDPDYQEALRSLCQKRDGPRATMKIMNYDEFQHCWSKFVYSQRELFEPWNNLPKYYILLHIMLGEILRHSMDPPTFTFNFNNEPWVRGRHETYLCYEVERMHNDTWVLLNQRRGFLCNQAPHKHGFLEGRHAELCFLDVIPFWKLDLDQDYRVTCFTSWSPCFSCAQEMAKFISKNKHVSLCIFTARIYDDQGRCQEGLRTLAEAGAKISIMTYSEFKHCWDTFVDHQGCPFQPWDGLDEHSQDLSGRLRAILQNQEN
Sequence of Glucocorticoid receptor (Homo sapiens) (P04150 whole entry, looked up, the tested form may be a part): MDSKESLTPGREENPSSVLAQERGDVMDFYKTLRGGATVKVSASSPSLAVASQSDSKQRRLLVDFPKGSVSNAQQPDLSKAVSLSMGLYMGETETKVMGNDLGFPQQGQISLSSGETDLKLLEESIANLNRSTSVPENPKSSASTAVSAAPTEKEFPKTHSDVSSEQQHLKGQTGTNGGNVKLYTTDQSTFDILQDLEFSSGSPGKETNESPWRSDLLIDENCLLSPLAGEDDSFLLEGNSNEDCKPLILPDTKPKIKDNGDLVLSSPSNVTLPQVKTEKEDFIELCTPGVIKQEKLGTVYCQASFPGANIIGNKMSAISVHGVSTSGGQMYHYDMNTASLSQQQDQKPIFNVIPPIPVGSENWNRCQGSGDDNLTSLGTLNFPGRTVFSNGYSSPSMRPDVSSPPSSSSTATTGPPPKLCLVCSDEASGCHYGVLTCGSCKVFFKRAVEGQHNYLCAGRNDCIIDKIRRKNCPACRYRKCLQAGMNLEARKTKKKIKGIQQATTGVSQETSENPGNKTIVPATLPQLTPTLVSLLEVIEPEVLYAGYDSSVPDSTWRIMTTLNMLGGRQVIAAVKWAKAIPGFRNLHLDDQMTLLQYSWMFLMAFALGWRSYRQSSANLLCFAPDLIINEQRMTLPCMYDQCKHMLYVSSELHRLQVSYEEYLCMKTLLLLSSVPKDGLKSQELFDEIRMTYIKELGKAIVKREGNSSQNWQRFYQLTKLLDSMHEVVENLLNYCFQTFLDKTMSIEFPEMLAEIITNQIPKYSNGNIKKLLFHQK
Sequence of Cytochrome P450 1A2 (Homo sapiens) (P05177 whole entry, looked up): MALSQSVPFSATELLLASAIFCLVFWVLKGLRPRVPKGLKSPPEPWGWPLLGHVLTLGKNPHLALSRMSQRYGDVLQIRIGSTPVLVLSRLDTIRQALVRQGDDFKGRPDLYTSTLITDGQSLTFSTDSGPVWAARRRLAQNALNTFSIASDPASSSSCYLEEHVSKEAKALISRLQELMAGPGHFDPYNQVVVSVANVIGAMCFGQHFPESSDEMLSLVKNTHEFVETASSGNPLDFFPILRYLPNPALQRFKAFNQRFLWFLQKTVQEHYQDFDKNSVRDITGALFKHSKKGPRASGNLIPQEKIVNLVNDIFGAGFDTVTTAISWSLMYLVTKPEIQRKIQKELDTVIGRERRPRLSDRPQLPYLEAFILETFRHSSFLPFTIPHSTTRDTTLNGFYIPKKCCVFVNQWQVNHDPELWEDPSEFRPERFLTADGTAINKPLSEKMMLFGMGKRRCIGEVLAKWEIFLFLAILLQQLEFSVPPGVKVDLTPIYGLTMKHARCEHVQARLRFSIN
Sequence of 3',5'-cyclic-AMP phosphodiesterase 4B (Homo sapiens) (Q07343 whole entry, looked up): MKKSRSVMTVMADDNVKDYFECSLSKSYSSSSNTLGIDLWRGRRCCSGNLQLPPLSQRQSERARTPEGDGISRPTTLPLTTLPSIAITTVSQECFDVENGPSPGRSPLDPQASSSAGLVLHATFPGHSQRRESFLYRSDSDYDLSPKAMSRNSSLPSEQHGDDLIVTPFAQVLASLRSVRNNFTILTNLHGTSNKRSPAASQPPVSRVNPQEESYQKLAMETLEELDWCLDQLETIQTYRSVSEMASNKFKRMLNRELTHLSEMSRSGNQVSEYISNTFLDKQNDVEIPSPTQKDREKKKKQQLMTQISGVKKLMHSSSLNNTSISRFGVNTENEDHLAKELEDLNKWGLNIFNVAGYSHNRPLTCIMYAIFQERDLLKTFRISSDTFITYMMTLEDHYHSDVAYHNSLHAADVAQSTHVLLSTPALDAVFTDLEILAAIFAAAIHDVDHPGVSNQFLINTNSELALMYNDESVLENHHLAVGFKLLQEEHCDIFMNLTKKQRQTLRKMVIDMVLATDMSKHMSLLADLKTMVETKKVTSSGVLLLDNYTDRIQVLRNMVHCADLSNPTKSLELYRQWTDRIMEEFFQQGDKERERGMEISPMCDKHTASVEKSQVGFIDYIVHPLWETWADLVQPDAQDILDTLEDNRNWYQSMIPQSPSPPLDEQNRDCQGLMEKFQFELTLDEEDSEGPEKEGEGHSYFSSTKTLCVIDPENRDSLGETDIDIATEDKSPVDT
Sequence of Cytochrome P450 3A4 (Homo sapiens) (P08684 whole entry, looked up): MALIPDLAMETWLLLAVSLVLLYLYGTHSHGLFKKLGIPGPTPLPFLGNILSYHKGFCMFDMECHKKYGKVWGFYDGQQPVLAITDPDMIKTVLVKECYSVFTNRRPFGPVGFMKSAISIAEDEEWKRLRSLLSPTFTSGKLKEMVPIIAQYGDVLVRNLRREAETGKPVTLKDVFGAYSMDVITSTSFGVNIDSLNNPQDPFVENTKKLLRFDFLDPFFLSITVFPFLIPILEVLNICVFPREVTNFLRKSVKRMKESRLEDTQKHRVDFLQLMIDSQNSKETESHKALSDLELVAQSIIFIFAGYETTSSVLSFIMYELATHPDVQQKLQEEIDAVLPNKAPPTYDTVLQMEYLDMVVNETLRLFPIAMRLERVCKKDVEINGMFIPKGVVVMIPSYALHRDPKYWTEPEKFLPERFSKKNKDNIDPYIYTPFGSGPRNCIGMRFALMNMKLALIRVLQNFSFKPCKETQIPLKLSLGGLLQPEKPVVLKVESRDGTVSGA

COC(=O)CN1CN(c2ccccc2)C2(CCN(Cc3ccc4ccccc4c3)CC2)C1=O
inactive: Potency [1] | Potency [2] > 46 µM | Potency [3] > 46 µM | outcome [4] | Potency [5] | Potency [6] | Potency [7] | Potency [8]

NC(=NCCc1ccc(I)cc1)SCCCc1cnc[nH]1
inactive: Potency [3] > 46 µM | outcome [4] | Potency [6] | Potency [9] | Potency [7] | Potency [8]
active: Potency [1] 15.8 µM

CCN1C[C@]2(COC)[C@H](O)C[C@H](OC)[C@]34C1C([C@H](OC)[C@H]23)[C@]1(OC(C)=O)C2[C@@H](OC(=O)c3ccccc3)C(O)(C[C@H]24)[C@@H](OC)[C@@H]1O
inactive: Potency [7] | Potency [8]

N#CC(C#N)=NNc1ccc(OC(F)(F)F)cc1
inactive: Potency [6] | Potency [7] | Potency [8]

NCCCP(=O)(O)CC1CCCCC1
inactive: Potency [2] > 46 µM | Potency [3] > 46 µM | outcome [4] | Potency [5] | Potency [7] | Potency [8]

CC(C)(c1ccc(OCC2CO2)cc1)c1ccc(OCC2CO2)cc1 (configuration not stated)
inactive: Potency [7] | Potency [8]

O=C1CC[C@@]2(O)[C@H]3Cc4ccc(O)c5c4C2(CCN3CC2CC2)[C@H]1O5
inactive: Potency [7] | Potency [8]

CC(C)(Cc1c[nH]c2ccc(Cl)cc12)NCCOc1ccccc1OCC1CC1
inactive: Potency [2] > 46 µM | Potency [3] > 46 µM | outcome [4] | Potency [10] | Potency [7] | Potency [8]

CCOC(=O)c1cc2c(cn1)[nH]c1ccccc12
inactive: Potency [2] > 20.6 µM | Potency [7] | Potency [8]

S=C=Nc1cccc(C2(N3CCCCC3)CCCCC2)c1
inactive: Potency [1] | Potency [2] > 46 µM | Potency [3] > 46 µM | outcome [4] | Potency [5] | Potency [6] | Potency [10] | Potency [7] | Potency [8]

N[C@@H](Cn1ccc(=O)n(Cc2ccc(C(=O)O)cc2)c1=O)C(=O)O
-1.53%: max response [11, 12]
-1.3%: max response [11, 13]
inactive: Potency [1] | Potency [2] > 46 µM | Potency [3] > 46 µM | outcome [4] | activity change, negative = inhibition ([11]; at 57.5 µM (top of the series)) 0.903% | Potency [9] | Potency [10] | Potency [7]

CN(C(=O)Cc1ccc(Cl)c(Cl)c1)[C@H](CN1CCCC1)c1cccc(N=C=S)c1
inactive: Potency [2] > 46 µM | Potency [3] > 46 µM | outcome [4] | Potency [5] | Potency [10] | Potency [7] | Potency [8]

O[C@H]1CCCC[C@H]1N1CCC(c2ccccc2)CC1
inactive: Potency [2] > 20.6 µM and > 46 µM | Potency [3] > 20.6 µM and > 46 µM | outcome [4] | Potency [5] | activity change, negative = inhibition ([11]; at 25.7 µM (top of the series)) 0.444% | activity change, negative = inhibition ([11]; at 57.5 µM (top of the series)) 0.117% | Potency [9] | Potency [10] | Potency [7]
-12.1% and 1.1%: max response [11, 12]
-11.1% and -2.26%: max response [11, 13]

CCCCCCCCCOc1ccc2[nH]cc(CCN)c2c1
inactive: Potency [2] > 46 µM | Potency [3] > 46 µM | Potency [5] | Potency [6] | Potency [10] | Potency [7] | Potency [8]
active: Potency [1] 0.0398 µM

C/C(=C\C=C/[C@@H](C)C(=O)O)[C@H]1CN[C@H](C(=O)O)[C@@H]1CC(=O)O
inactive: Potency [1] | Potency [3] > 46 µM | outcome [4] | Potency [9] | Potency [10] | Potency [7] | Potency [8]

N[C@H](C(=O)O)c1cc(=O)[nH]o1
-3.07%: max response [11, 12]
-3.59%: max response [11, 13]
inactive: Potency [1] | Potency [2] > 46 µM | Potency [3] > 46 µM | outcome [4] | Potency [5] | activity change, negative = inhibition ([11]; at 57.5 µM (top of the series)) 3.47% | Potency [10] | Potency [7]

O=C1CC[C@@]2(O)[C@H]3Cc4ccc(O)c5c4[C@@]2(CCN3CC2CC2)[C@@H]1O5
inactive: outcome [4] | Potency [5] | Potency [7] | Potency [8]

CN1C[C@H](CNC(=O)OCc2ccccc2)C[C@H]2c3cccc4c3c(cn4C)C[C@@H]21
inactive: Potency [2] > 20.6 µM | Potency [3] > 20.6 µM and > 46 µM | outcome [4] | Potency [5] | Potency [7] | Potency [8]

C=CCN1CC[C@]23c4c5ccc(O)c4O[C@@H]2C(=O)CC[C@]3(O)[C@H]1C5
3.55% and 28.2%: max response [11, 13]
inactive: outcome [4] | Potency [5] | activity change, negative = inhibition ([11]; at 25.7 µM (top of the series)) -1.11% | activity change, negative = inhibition ([11]; at 57.5 µM (top of the series)) 5.83% | Potency [9] | Potency [10] | Potency [7]
1.84% and 18.9%: max response [11, 12]

CN1[C@@H]2CC[C@H]1CC(OC(=O)N1Cc3ccccc3NC1=O)C2 (some centres not stated)
inactive: Potency [7] | Potency [8]

C[C@@H]1O[C@H](O[C@@H]2C[C@@H](O)[C@]3(CO)[C@H]4[C@H](O)C[C@]5(C)[C@@H](C6=CC(=O)OC6)CC[C@@]5(O)[C@@H]4CC[C@]3(O)C2)[C@@H](O)[C@H](O)[C@H]1O
inactive: outcome [4] | Potency [9] | Potency [10] | Potency [7] | Potency [8]

Oc1ccc2c3c1O[C@H]1c4oc5ccccc5c4C[C@]4(O)[C@H](C2)N(CC2CC2)CC[C@@]314
inactive: Potency [1] | Potency [2] > 46 µM | Potency [3] > 46 µM | outcome [4] | Potency [5] | Potency [6] | Potency [7]

CN(C)c1ccc(/C=C2\CCCN=C2c2cccnc2)cc1
inactive: Potency [6] | Potency [7]

Oc1ccc2c3c1O[C@H]1c4[nH]c5ccccc5c4C[C@]4(O)[C@H](C2)N(CC2CC2)CC[C@@]314
inactive and 39.8 µM (active): Potency [1]
inactive: Potency [3] > 46 µM | outcome [4] | Potency [5] | Potency [6] | Potency [10] | Potency [7]

CCNC(=O)[C@@H]1O[C@@H](n2cnc3c(N)ncnc32)[C@H](O)[C@H]1O
-12.5%: max response [11, 12]
-10.6%: max response [11, 13]
inactive: Potency [1] | Potency [3] > 46 µM | Potency [5] | activity change, negative = inhibition ([11]; at 57.5 µM (top of the series)) 0.939% | Potency [9] | Potency [10] | Potency [7]
